Test results from PubChem BioAssay (Tox21).
Records with an inconclusive call do not appear. The source made the active and inactive calls. Unless noted, calls follow the shape of the dose curve; as a rule, active = well fitted curve in the direction sought with a large enough effect in the repeat runs; inconclusive = weak or mixed curves; inactive = no such curve, though single readings can be large; an effect the other way counts as inactive or inconclusive.

Legend:
[1] = qHTS assay to identify aromatase inhibitors - cell viability counter screen (AID 743084);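 also: cells stimulated with testosterone during compound exposure; nearly all actives have a fitted effect of over 55% in size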
[2] = target: Aryl hydrocarbon receptor (Homo sapiens) (UniProt P35869); test: qHTS assay to identify small molecule that activate the aryl hydrocarbon receptor (AhR) signaling pathway (AID 743085);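 also: HG2L7.5c1 human HepG2 liver cells with stably integrated DRE-driven firefly reporter; series mostly up to about 70 µM; nearly all actives have a fitted effect of over 15% in size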
Sequence of Aryl hydrocarbon receptor (Homo sapiens) (P35869 whole entry, looked up): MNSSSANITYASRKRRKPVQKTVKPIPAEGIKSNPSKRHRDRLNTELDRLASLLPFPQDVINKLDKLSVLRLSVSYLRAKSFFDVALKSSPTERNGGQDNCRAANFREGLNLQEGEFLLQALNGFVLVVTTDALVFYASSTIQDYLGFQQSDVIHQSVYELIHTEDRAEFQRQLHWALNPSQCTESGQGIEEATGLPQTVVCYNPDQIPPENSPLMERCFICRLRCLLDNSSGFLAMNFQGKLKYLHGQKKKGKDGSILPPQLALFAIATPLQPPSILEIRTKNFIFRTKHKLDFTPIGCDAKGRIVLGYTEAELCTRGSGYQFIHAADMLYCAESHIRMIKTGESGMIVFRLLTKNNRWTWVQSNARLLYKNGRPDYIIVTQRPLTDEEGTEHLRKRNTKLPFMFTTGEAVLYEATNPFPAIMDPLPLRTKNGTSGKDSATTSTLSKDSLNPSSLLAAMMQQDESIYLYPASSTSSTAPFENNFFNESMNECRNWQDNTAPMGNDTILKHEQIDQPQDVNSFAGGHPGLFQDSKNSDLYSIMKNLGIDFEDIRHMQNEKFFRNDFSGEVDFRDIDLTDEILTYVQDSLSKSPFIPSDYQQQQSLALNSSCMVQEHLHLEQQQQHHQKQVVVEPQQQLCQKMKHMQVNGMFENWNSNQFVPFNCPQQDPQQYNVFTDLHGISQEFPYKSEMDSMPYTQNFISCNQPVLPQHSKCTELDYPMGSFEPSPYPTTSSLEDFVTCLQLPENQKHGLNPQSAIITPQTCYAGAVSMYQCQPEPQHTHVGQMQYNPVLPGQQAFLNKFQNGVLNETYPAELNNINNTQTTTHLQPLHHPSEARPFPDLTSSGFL
How it was run: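 Compounds were tested in HepG2 hepatocellular carcinoma cells harbouring a stably integrated luciferase gene under control of 20 DREs. Increased reporter signal after 24 h treatment at 37C was taken as AhR activation.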

[3] = qHTS assay to identify small molecule that activate the aryl hydrocarbon receptor (AhR) signaling pathway - cell viability counter screen (AID 743086);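 also: HepG2 liver cells carrying the AhR DRE luciferase reporter; series mostly up to about 70 µM; nearly all actives have a fitted effect of over 45% in size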
How it was run: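 HepG2-AhR-luc (HG2L7.5c1) cells, 4000/well, treated 24 h at 37 C with compound; viability measured as CellTiter-Fluor fluorescence after 30 min in the same wells as the luciferase read.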

[4] = target: Peroxisome proliferator-activated receptor gamma (Homo sapiens) (UniProt P37231); test: qHTS assay to identify small molecule agonists of the peroxisome proliferator-activated receptor gamma (PPARg) signaling pathway (AID 743094; active = well fitted activation curve with a large enough effect in the signal ratio in the repeat runs, not every such curve was filed as active; the % refers to the signal ratio)
Sequence of Peroxisome proliferator-activated receptor gamma (Homo sapiens) (P37231 whole entry, looked up): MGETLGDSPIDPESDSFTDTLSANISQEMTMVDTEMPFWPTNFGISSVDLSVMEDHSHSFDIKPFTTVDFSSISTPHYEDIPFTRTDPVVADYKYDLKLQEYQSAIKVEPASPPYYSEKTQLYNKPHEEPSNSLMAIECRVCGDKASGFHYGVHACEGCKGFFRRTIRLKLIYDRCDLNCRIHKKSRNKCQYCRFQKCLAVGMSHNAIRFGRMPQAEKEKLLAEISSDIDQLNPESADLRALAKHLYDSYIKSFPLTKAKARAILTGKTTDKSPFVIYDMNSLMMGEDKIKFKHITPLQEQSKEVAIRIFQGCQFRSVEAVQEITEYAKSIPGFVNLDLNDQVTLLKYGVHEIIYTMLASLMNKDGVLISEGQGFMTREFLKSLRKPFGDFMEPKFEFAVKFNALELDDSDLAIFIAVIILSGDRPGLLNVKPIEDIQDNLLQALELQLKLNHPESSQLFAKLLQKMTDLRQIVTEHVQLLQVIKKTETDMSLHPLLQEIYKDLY
How it was run: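 Compounds dissolved in DMSO were added to PPARg UAS-bla HEK293H cells for 17 h at 37C, and reporter expression was quantified by fluorescence intensity after 1 h with LiveBLAzer B/G FRET substrate.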

[5] = target: Peroxisome proliferator-activated receptor gamma (Homo sapiens) (UniProt P37231); test: qHTS assay to identify small molecule antagonists of the peroxisome proliferator-activated receptor gamma (PPARg) signaling pathway (AID 743191; calls by dose curve; also: series mostly up to about 63 µM; nearly all actives have a fitted effect of over 30% in size)
How it was run: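 GeneBLAzer PPARg UAS-bla HEK293H cells, 5 h post-plating, exposed to compounds 17 h at 37C. LiveBLAzer B/G FRET substrate added for 1 h at room temperature; beta-lactamase reporter read by fluorescence intensity.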

[6] = qHTS assay to identify small molecule antagonists of the peroxisome proliferator-activated receptor gamma (PPARg) signaling pathway - cell viability counter screen (AID 743194); also: nearly all actives have a fitted effect of over 55% in size
How it was run: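 Cytotoxicity counter screen in PPARg-bla HEK293H cells, same wells as reporter assay. Compounds plus 50 nM rosiglitazone (final) for 17 h at 37 C, then viability read by CellTiter-Glo luminescence.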

[7] = qHTS assay for small molecule agonists of the antioxidant response element (ARE) signaling pathway (AID 743202; active = well fitted activation curve with a large enough effect in the signal ratio in the repeat runs, not every such curve was filed as active; the % refers to the signal ratio)
How it was run: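 ARE-bla HepG2 cells (beta-lactamase reporter under the antioxidant response element), plated 5 hours, then exposed to compounds 16 hours at 37 C. LiveBLAzer B/G FRET substrate added for 2 hours at room temperature; fluorescence intensity read.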

[8] = qHTS assay for small molecule agonists of the antioxidant response element (ARE) signaling pathway - cell viability counter screen (AID 743203; calls by dose curve; also: nearly all actives have a fitted effect of over 55% in size)
How it was run: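 Following 16 hrs of compound treatment at 37C, HepG2 cells with an ARE-controlled beta-lactamase gene were lysed with CellTiter-Glo. Luminescence was read after 30 min at room temperature.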

[9] = qHTS assay for small molecule activators of the heat shock response signaling pathway - cell viability counter screen (AID 743209); also: nearly all actives have a fitted effect of over 50% in size
How it was run: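 Readout: CellTiter-Glo luminescence, 30 min at room temperature. System: HSE-bla HeLa cells, 1500/well, plated overnight. Treatment: compounds in DMSO, 5 h at 37 C.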

[10] = qHTS assay for small molecule activators of the heat shock response signaling pathway (AID 743210; active = well fitted activation curve with a large enough effect in the signal ratio in the repeat runs, with a control signal flat, not every such curve was filed as active; the % refers to the signal ratio; also: series mostly up to about 63 µM)
How it was run: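 HSE-bla HeLa cells (beta-lactamase reporter under heat shock response elements), plated overnight, then exposed to compounds 5 h at 37 C; LiveBLAzer B/G FRET substrate added, 2.5 h at room temperature, fluorescence intensity read.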

[11] = qHTS assay to identify small molecule agonists of the peroxisome proliferator-activated receptor delta (PPARd) signaling pathway - cell viability counter screen (AID 743211); also: nearly all actives have a fitted effect of over 55% in size
How it was run: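 Counter screen for cytotoxicity run in parallel with the PPARd reporter screen. Beta-lactamase reporter HEK293H cells exposed to compounds 17 h; ATP-based CellTiter-Glo luminescence quantified viability.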

[12] = qHTS assay to identify small molecule agonists of the farnesoid-X-receptor (FXR) signaling pathway - cell viability counter screen (AID 743218); also: nearly all actives have a fitted effect of over 45% in size
How it was run: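 Parallel cytotoxicity test: compound-treated (16 h, 37 C) HEK 293T FXR-bla reporter cells were lysed with CellTiter-Glo and luminescence recorded.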

[13] = qHTS assay to identify small molecule antagonists of the farnesoid-X-receptor (FXR) signaling pathway - cell viability counter screen (AID 743221; active = well fitted cell-killing curve with a large enough effect in the repeat runs, not every such curve was filed as active; also: nearly all actives have a fitted effect of over 50% in size; also: potency is read from the fitted curve at half-maximal effect)
How it was run: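 Multiplexed counter screen: viability of FXR-bla HEK 293T cells under agonist stimulation by chenodeoxycholic acid (50 uM, final) and test compound for 16 h at 37 C, measured by CellTiter-Glo luminescence in the reporter wells.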

[14] = target: Vitamin D3 receptor (Homo sapiens) (UniProt P11473); test: qHTS assay to identify small molecule agonists of the vitamin D receptor (VDR) signaling pathway (AID 743222; calls by dose curve)
Sequence of Vitamin D3 receptor (Homo sapiens) (P11473 whole entry, looked up): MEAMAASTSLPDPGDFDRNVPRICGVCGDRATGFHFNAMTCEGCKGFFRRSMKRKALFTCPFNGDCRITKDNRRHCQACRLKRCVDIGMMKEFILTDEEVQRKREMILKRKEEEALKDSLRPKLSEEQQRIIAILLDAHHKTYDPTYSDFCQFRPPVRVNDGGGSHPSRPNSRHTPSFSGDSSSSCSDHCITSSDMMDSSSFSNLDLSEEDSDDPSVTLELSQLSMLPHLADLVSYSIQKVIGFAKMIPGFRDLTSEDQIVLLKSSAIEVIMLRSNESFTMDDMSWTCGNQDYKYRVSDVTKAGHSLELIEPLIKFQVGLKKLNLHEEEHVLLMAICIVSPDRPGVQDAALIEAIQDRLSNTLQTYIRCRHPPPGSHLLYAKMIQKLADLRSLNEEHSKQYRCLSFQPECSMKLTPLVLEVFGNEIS
How it was run: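 In VDR-bla cells, compound-induced beta-lactamase expression is quantified by FRET substrate fluorescence. Treatment lasts 16 h at 37C; substrate develops 2 h at room temperature.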

[15] = target: Vitamin D3 receptor (Homo sapiens) (UniProt P11473); test: qHTS assay to identify small molecule antagonists of the vitamin D receptor (VDR) signaling pathway (AID 743223; active = well fitted inhibition curve with a large enough effect in the signal ratio in the repeat runs, not every such curve was filed as active; the % refers to the signal ratio)
How it was run: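 Cells carrying a VDR-driven beta-lactamase reporter (VDR-bla) were co-treated with compound and 3 nM final 1alpha,25-dihydroxyvitamin D3 for 16 h at 37C; reporter activity was measured as FRET substrate fluorescence after 2 h at room temperature.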

[16] = target: Peroxisome proliferator-activated receptor delta (Homo sapiens) (UniProt Q03181); test: qHTS assay to identify small molecule agonists of the peroxisome proliferator-activated receptor delta (PPARd) signaling pathway (AID 743212; calls by dose curve)
Sequence of Peroxisome proliferator-activated receptor delta (Homo sapiens) (Q03181 whole entry, looked up): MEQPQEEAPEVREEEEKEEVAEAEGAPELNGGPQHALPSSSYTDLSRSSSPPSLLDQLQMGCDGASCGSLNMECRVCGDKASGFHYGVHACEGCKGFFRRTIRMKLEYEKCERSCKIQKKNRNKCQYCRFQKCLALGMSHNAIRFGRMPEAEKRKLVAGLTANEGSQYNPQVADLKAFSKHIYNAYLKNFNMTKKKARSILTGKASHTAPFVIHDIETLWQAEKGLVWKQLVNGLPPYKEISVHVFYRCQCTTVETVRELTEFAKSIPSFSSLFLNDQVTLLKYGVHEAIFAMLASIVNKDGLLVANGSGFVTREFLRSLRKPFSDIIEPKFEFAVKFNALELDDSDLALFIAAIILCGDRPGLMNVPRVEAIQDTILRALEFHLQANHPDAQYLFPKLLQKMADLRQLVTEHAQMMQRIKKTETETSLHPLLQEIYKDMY
How it was run: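 GeneBLAzer UAS-bla HEK293H cells carrying a PPARδ construct were exposed to compounds at 37 °C. Beta-lactamase activity was read by FRET fluorescence after 2 h at room temperature with LiveBLAzer B/G substrate.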

[17] = qHTS assay to identify small molecule antagonists of the peroxisome proliferator-activated receptor delta (PPARd) signaling pathway - cell viability counter screen (AID 743213); also: nearly all actives have a fitted effect of over 50% in size
How it was run: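 HEK293H PPARd UAS-bla cells, 5 h pre-incubation, compound + L165041 300 nM final, 17 h 37 C; B/G FRET substrate 2 h RT; then CellTiter-Glo 30 min RT, luminescence.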

[18] = target: Peroxisome proliferator-activated receptor delta (Homo sapiens) (UniProt Q03181); test: qHTS assay to identify small molecule antagonists of the peroxisome proliferator-activated receptor delta (PPARd) signaling pathway (AID 743215; active = well fitted inhibition curve with a large enough effect in the signal ratio in the repeat runs, not every such curve was filed as active; the % refers to the signal ratio;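 also: cells stimulated with agonist L165041 at 300 nM final during compound exposure; series mostly up to about 62 µM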)
How it was run: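 HEK293H UAS-bla, PPARd; agonist L165041 300 nM final with cpd in DMSO; 37 C 17 h; FRET substrate, RT 2 h; fluorescence intensity.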

[19] = target: Bile acid receptor (Homo sapiens) (UniProt Q96RI1); test: qHTS assay to identify small molecule antagonists of the farnesoid-X-receptor (FXR) signaling pathway (AID 743217; active = well fitted inhibition curve with a large enough effect in the signal ratio in the repeat runs, not every such curve was filed as active; the % refers to the signal ratio)
Sequence of Bile acid receptor (Homo sapiens) (Q96RI1 whole entry, looked up): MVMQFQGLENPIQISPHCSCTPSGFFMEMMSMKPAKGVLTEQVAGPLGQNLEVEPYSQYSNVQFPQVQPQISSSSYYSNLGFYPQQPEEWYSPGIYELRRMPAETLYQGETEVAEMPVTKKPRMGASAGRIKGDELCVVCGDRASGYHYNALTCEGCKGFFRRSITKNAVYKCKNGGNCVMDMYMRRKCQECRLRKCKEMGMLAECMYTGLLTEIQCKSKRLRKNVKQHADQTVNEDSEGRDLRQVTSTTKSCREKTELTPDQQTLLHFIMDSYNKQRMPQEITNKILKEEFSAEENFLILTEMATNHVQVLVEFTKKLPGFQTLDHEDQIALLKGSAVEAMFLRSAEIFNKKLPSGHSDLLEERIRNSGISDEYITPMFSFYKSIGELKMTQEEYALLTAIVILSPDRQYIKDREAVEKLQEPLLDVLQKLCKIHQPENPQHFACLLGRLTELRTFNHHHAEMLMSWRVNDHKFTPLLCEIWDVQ
How it was run: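 GeneBLAzer FXR-UAS-bla HEK 293T, CDCA-stimulated (50 uM final). Compound treatment 16 h, 37 °C. Detection: beta-lactamase cleavage of B/G FRET substrate, fluorescence.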

[20] = target: Bile acid receptor (Homo sapiens) (UniProt Q96RI1); test: qHTS assay to identify small molecule agonists of the farnesoid-X-receptor (FXR) signaling pathway (AID 743220; active = well fitted activation curve with a large enough effect in the signal ratio in the repeat runs, not every such curve was filed as active; the % refers to the signal ratio)
How it was run: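 Beta-lactamase reporter under UAS control in GeneBLAzer FXR HEK 293T cells (5000/well) measured with LiveBLAzer FRET substrate after 2 h at room temperature. Compound exposure lasted 16 h at 37C.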
% is scaled to controls: 0 for no effect and ±100 for the full control effect.

CCN(CCO)CCCC(C)Nc1ccnc2cc(Cl)ccc12 (configuration not stated)
inactive: Potency [1] | Potency [2] | Potency [3] | Potency [4] | ratio activity, negative = inhibition [5] -5.98% [at 5.95 µM] | activity change, negative = cytotoxicity [6] 0.825% [at 5.95 µM] | activation [7] -5.09% [at 8.36 µM] | viability change, negative = cytotoxic [8] -9.02% [at 8.36 µM] | activity change, negative = cytotoxicity [9] -18.6% [at 5.95 µM] | activation [10] -0.125% [at 5.95 µM] | activity change, negative = cytotoxicity [11] 9.74% [at 5.95 µM] | viability change, negative = cytotoxic [12] -0.758% [at 5.95 µM] | activity change, negative = cytotoxicity [13] 10.2% [at 5.95 µM] | activation [14] 9.25% [at 6.01 µM] | activity change, negative = inhibition [15] -3.93% [at 6.95 µM]

OCC1CC2CC1C1CCC(CO)C21 (configuration not stated)
active: Potency [13] 24.5 µM
inactive: Potency [1] | Potency [2] | Potency [3] | Potency [4] | Potency [5] | Potency [6] | Potency [7] | Potency [8] | Potency [9] | outcome [10] | Potency [11] | outcome [16] | Potency [17] | outcome [18] | outcome [19] | outcome [20] | outcome [14] | Potency [15]

COC(=O)C(C)=O
inactive: Potency [1] | Potency [2] | Potency [3] | Potency [4] | Potency [5] | Potency [6] | Potency [7] | Potency [8] | Potency [9] | outcome [10] | Potency [11] | outcome [16] | Potency [17] | outcome [18] | Potency [13] | outcome [14] | Potency [15]

CC(C)(C)c1cc(CCC(=O)OCC(COC(=O)CCc2cc(C(C)(C)C)c(O)c(C(C)(C)C)c2)(COC(=O)CCc2cc(C(C)(C)C)c(O)c(C(C)(C)C)c2)COC(=O)CCc2cc(C(C)(C)C)c(O)c(C(C)(C)C)c2)cc(C(C)(C)C)c1O
inactive: Potency [1] | Potency [2] | Potency [3] | Potency [4] | Potency [5] | Potency [6] | Potency [7] | Potency [8] | Potency [9] | outcome [10] | Potency [11] | outcome [16] | Potency [17] | outcome [18] | outcome [19] | Potency [12] | outcome [20] | outcome [14] | Potency [15]

SC1CCCC1
inactive: Potency [1] | Potency [2] | Potency [3] | Potency [4] | Potency [5] | Potency [6] | Potency [7] | Potency [8] | Potency [9] | outcome [10] | Potency [11] | Potency [17] | Potency [12] | Potency [13]

C=C(C)C(=O)OCCOc1ccccc1
inactive: Potency [1] | Potency [2] | Potency [3] | Potency [4] | Potency [5] | Potency [6] | Potency [7] | Potency [8] | Potency [9] | Potency [11] | outcome [16] | Potency [17] | outcome [18] | Potency [12] | Potency [13] | outcome [14] | Potency [15]

c1ccc(CNCc2ccccc2)cc1
inactive: Potency [1] | Potency [2] | Potency [3] | Potency [4] | Potency [5] | Potency [6] | Potency [7] | Potency [8] | Potency [9] | outcome [10] | Potency [11] | outcome [16] | outcome [18] | Potency [12] | outcome [14] | Potency [15]

O=C(C(=O)c1ccc(Br)cc1)c1ccc(Br)cc1
inactive: Potency [1] | Potency [2] | Potency [3] | Potency [4] | Potency [5] | Potency [6] | Potency [7] | Potency [8] | Potency [9] | outcome [10] | Potency [11] | outcome [16] | Potency [17] | outcome [18] | outcome [19] | Potency [12] | outcome [20] | Potency [13] | outcome [14] | Potency [15]
